According to PubChem BioAssay (NCI):
Several values for one entry are separate records, joined by “and”; a condition that tells them apart may be missing. Equal entries are not always repeated. The panel holds about 83,000 compounds, 20% with a hit somewhere; the sample as a whole holds those more often.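 A percent growth of 40 corresponds to 60% growth inhibition; 0 means no net growth; -100 means all cells died. Active threshold: below 10.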 Unmarked numbers belong to inactive results. Activity calls are given as the source filed them.

Each molecule was assayed on OVCAR-8 ovarian (assay: NCI-60 one-dose screen, 48 h (100 = growth as untreated, 0 = no growth, -100 = all killed)). Conditions: 0.005 µM.
Description: Growth inhibition of the OVCAR-8 human tumor cell line is measured as a screen for anti-cancer activity. Cells are grown in 96 well plates and exposed to the test compound for 48 hours. Compounds are tested at a single concentration, which is 10^-5 M for most compounds. The reported endpoint is percent growth (GI% or GIPRCNT), where numbers from 0 - 100% represent growth inhibition, and numbers from -100% - 0 represent cell death. For example, a value of 40 represents 60% growth inhibition. A value of 0 means no net growth occurred over the course of the experiment. A value of -40 indicates 40% of cells at the beginning of the experiment died by the end of the experiment. A value of -100 means all cells are dead at the end of the experiment.
NCI-60 Human Tumor Cell Lines Screen was performed using the standard one-dose NCI protocol, which is described in more detail at https://dtp.cancer.gov/discovery_development/nci-60/default.htm.
Compounds with GIPRCNT values below 10 were considered active. Activity score was based on GIPRCNT using the following formula: […]
Score is 0 for GIPRCNT values of 100 or above, 50 for GIPRCNT values of 0, and 100 for GIPRCNT values of -100.
`CN(C)CCNc1ncc(F)c(-c2cnc3cc(-c4cnn(C)c4)ccn23)n1` gave a growth of 99.9%.

Same assay, conditions: 10 µM
With `COc1ccc(C(=O)/C=C/c2ccc(OCc3cccc(C(F)(F)F)c3)c(OC)c2)cc1OC` the growth was 67.1%.

Same assay, conditions: 10 µM unless noted
For `Nc1nc2c(s1)CCc1cn(S(=O)(=O)c3ccccc3)cc1-2`, the growth was 88.6% and 110%.
In the case of `CC(Sc1ccccc1)C(=O)O` (stereo not given), the growth is reported as 99.5%.
Work on `C=CCNC(=O)Cc1c(-c2ccc(OC)cc2)oc2c(OC)c3c(c(OC)c12)OCO3` yielded a growth of 95.9%.
With `[2H]C([2H])([2H])Oc1cc(F)ccc1/C=C/C(=O)/C=C(/C=C/c1ccc(F)cc1OC([2H])([2H])[2H])OB(F)F` the growth was 4.99% (active).
With `Cc1ccc(NC(=O)N/C(N)=N/c2nc(=O)c3ccccc3s2)cc1` the growth was 101%.
With `Cc1ccc(C(=O)c2ccc(CC(=O)N=Nc3c(O)[nH]c4ccc(OC(F)(F)F)cc34)n2C)cc1` the growth was 94%.
`Cn1cc(-c2nonc2-c2cn(C)c3ccc(Br)cc23)c2ccccc21` was tested, and the growth was 36.8%.
With `CCCCCCNC(=O)Oc1ccc(/C(=C(/CC)Cc2ccccc2)c2ccc(OCCCN(C)C)cc2)cc1` the growth was 83.9%.
`ON=C1CCCCCCCC1` was tested, and the growth was 102% and 107%.
Molecule `CCCCC1COc2cccc3c2N1C=C/C3=C\C(=O)N(C)c1cccc(Cl)c1` (stereo not given) has a growth of 97.1%.
In the case of `Cc1ccc(S(=O)(=O)OC[C@@]2(C)CC[C@]3(C)CC[C@]4(C)C(=C3C2)C=C[C@@H]2[C@@]3(C)CCCNC(C)(C)[C@@H]3CC[C@]24C)cc1`, the growth is reported as -65.6% (active).
`S=c1nc(CS)[nH]c2ccccc12` showed a growth of 90.9%.
In the case of `O=c1c2c([nH]c3ccccc13)CCCC2`, the growth is reported as 99.8% and 40.5%.
Molecule `CC(=NCc1ccccc1)c1ccc(O)cc1O` has a growth of 103%.
`C=CCN1C=CC(=O)[C@H](O[Si](C)(C)C(C)(C)C)[C@@H]1/C=C/c1ccccc1` was tested, and the growth was -47.1% [100 µM] (active).
Work on `CCCCCCCCCCCCC[C@H](O)C[C@H](O)[C@H](C)N` yielded a growth of 89.7% [1.25 µM].
`CCN1CCN(C(=O)[C@]23CC[C@@H](C)[C@H](C)[C@@H]2C2=CC[C@@H]4[C@@]5(C)CCC(=O)C(C)(C)[C@@H]5CC[C@@]4(C)[C@]2(C)CC3)CC1` showed a growth of 16.5%.
Work on `O=c1oc2c(Br)cc(Br)cc2cc1-c1cc(-c2ccc(-c3cc(-c4cc5cc(Br)cc(Br)c5oc4=O)nc(-c4cc5cc(Br)cc(Br)c5oc4=O)c3)cc2)cc(-c2cc3cc(Br)cc(Br)c3oc2=O)n1` yielded a growth of 108%.
With `CCOC(=O)c1nc2c3ccccc3cnn2c1C(=O)c1ccc(OC)cc1` the growth was 98.2%.
In the case of `O=C(CCl)N(O)c1ccc(/C=C/c2ccccc2)cc1`, the growth is reported as 63.1% and 89.3%.
In the case of `Cc1oc2c(Cc3ccc(NC(=O)c4ccc(Cl)cc4)cc3)ncnc2c1C(=O)NO`, the growth is reported as 98.5%.
`CCc1c2c(nc3ccc(OCc4ccc(B5OC(C)(C)C(C)(C)O5)cc4)cc13)-c1cc3c(c(=O)n1C2)COC(=O)[C@]3(O)CC` showed a growth of 10.6%.
With `CCN(CC)CCCN1C(=O)c2c(c(C)c3c(oc4cc(OC)ccc43)c2C)C1=O` the growth was 17%.
`O=C(CN1C(=O)S/C(=C\C(Cl)=C\c2ccccc2)C1=O)NCCCn1ccnc1` showed a growth of 12.4%.
Molecule `COc1cc(/C=C2/C=C(c3ccc(C(C)(C)C)cc3)N(CCc3ccc(S(N)(=O)=O)cc3)C2=O)cc(OC)c1OC` has a growth of 57.4%.
For `COc1cc2c(cc1OCCCOC1=C=C=C(c3ccc4c(c3)c3cc(-c5ccc(OCCCOc6cc7c(cc6OC)C(=O)N6CCC[C@H]6C=N7)cc5)ccc3n4S(=O)(=O)c3ccc(C)cc3)C=C1)N=C[C@@H]1CCCN1C2=O`, the growth was 23.9%.
`C#CCOCC1CN(C)C(=O)O1` (stereo not given) showed a growth of 94.1%.
Molecule `CCCCCCCCN(CCCCCCCC)CC(O)c1cc(Cl)ccc1OC` (stereo not given) has a growth of 87.9%.
With `O=C(Nc1ccc2ccccc2c1)c1cc2ccccc2cc1O` the growth was 102%.
`C/C=C(\C)C(=O)N[C@H]1CC[C@]2(C)C3CC[C@@]4(C)C(CC[C@@H]4C(C)N(C)C)C3CCC2[C@H]1OC(C)=O` (stereo not given in full) was tested, and the growth was 24.9%.
In the case of `Cc1ccc(/C=C/c2c(C(=O)/C=C/c3ccccc3)c(C)nc3ccccc23)cc1`, the growth is reported as 1.99% (active).
Molecule `O=c1ccc2nc(-c3ccccn3)nn(-c3ccccc3)c-2c1` has a growth of 87.1%.
For `COc1ccc(/C=C/C(=O)c2cc3c(N)c(C(=O)Nc4ccccc4Cl)sc3nc2C)cc1`, the growth was 40.3%.
`COc1ccc(/C(C)=C(\c2ccc(OCCN3CCOCC3)cc2)c2ccc(OC(=O)C3CCCCC3)cc2)cc1` was tested, and the growth was 105%.
For `Cc1nnc(NS(=O)(=O)c2ccc(N=Nc3ccc(N)nc3N)cc2)s1`, the growth was 107% and 116%.
In the case of `CCCN1C(=O)/C(=c2\sc3n(c2=O)NC2C(N=3)N(CC)C(=O)N2CC)c2ccccc21` (stereo not given), the growth is reported as 35.7%.

Same assay, conditions: 30 µM
Work on `CN(C)CCNc1ncc(F)c(-c2cnc3cc(-c4cnn(C)c4)ccn23)n1` yielded a growth of 54.3%.

Same assay, conditions: 100 µM
With `COc1ccc(C(=O)/C=C/c2ccc(OCc3cccc(C(F)(F)F)c3)c(OC)c2)cc1OC` the growth was 4.75% (active).
